Measured values reported in PubChem BioAssay AID652015 (National Center for Advancing Translational Sciences (NCATS), 2013).
Results filed as inconclusive are left out. Calls of active or inactive are those of the source. Calls follow the shape of the dose curve; as a rule, active = well fitted inhibition curve with a large enough effect; inconclusive = small, poorly fitted or top-dose-only effect; inactive = no such curve, though single readings can be large or run the other way.

These molecules were tested against Coelenterazine h 2-monooxygenase (Renilla reniformis) (UniProt P27652) (assay: qHTS Assay for Inhibitors of Sea Pansy Luciferase from the GSK Published Protein Kinase Inhibitor Set). Details: purified Renilla luciferase, luminescence; series mostly up to 57.5 µM.
Coelenterazine h 2-monooxygenase (Renilla reniformis), sequence (P27652 whole entry, looked up): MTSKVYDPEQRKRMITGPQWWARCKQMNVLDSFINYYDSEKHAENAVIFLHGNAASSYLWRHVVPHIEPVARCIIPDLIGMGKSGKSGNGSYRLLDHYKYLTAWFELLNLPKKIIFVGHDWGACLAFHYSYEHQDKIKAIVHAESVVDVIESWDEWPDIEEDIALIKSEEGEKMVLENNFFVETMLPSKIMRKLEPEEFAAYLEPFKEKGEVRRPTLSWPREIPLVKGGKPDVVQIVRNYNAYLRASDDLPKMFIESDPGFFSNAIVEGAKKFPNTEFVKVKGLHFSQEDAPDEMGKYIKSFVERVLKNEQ
Description: FLuc (firefly luciferase) is the prototypical bioluminescent reporter gene from Photinus pyralis.[1] The enzyme catalyzes the oxidation luciferin via luciferin-AMP to produce light. FLuc is used in cell-based reporter gene-based assays for screening small molecule chemical libraries. However, small molecule luciferase inhibitors present in most large chemical libraries are often enriched in the output of high throughput screens using this reporter sometimes complicating interpretation and candidate selection.
RLuc is a bioluminescent reporter gene luciferase from Renilla reniformis, also known as the sea pansy. RLuc uses the luciferin substrate coelenterazine. RLuc is often used in combination with the nonhomologous luciferase FLuc (firefly luciferease) as a trasfection or pathway normalization control. Recently, non-homologous reporters have been described for high throughput screening 'coincidence' reporter gene strategies.
1. Fan F, Wood KV (2007) Bioluminescent assays for high-throughput screening. Assay Drug Dev Technol 5: 127-136.
2. Thorne N, Inglese J, Auld DS (2010) Illuminating insights into firefly luciferase and other bioluminescent reporters used in chemical biology. Chem Biol 17: 646-657.
3. […] Chem Biol 19: 1060-1072.
4. Michelini E, Cevenini L, Mezzanotte L, Coppa A, Roda A (2010) Cell-based assays: fuelling drug discovery. Anal Bioanal Chem 398: 227-238.
5. Cheng KC, Inglese J (2012) A coincidence reporter-gene system for high-throughput screening. Nat Methods 9: 937.
Biochemical renilla luciferase enzyme assay
NCGC Assay Protocol Summary:
Reagents: 50mM Tris acetate, pH 7.5; 100uM NaCl; 5uM Coelenterazine H (Promega #S2011); 0.01% Tween-20; 0.05% BSA; 1nM R. reniformis luciferase (Nanolight Technologies #314)
Control compounds used were a known renilla luciferase inhibitor BTS (Tocris Biosciences #1870) and DMSO.
Three microliters containing renilla luciferase substrate in buffer (final concentrations: 50mM Tris acetate, pH 7.5, 100uM NaCl, 0.01% Tween-20, 0.05% BSA, 5uM coelenterazine h) are dispensed into each well of a Greiner white, solid-bottom 1536-well format plate using a flying reagent dispenser (FRD). These assay plates were then treated with 23nL of compound or DMSO using a Kalypsys pin tool, which allows for delivery of a 7-point interplate titration of each compound to the assay plate (quantitative HTS), with final compound concentrations ranging from approximately 60uM to 300pM. One microliter of renilla luciferase in 50mM Tris-acetate buffer was then delivered by FRD to each well for a final enzyme concentration of 1nM. Luciferase activity was then measured using an Envision plate reader (PerkinElmer), with an average incubation time of 2 min.
Potency is read from the fitted curve at half-maximal effect.

Potency, active:
CN1CCN(CCCNc2nc3ccc(Oc4ccc(NC(=O)Nc5cc(C(F)(F)F)ccc5F)cc4)cc3[nH]2)CC1 23.1 µM
CN(C)c1ccc2[nH]c(O)c(C=Nc3ccc(S(N)(=O)=O)cc3)c2c1 5.8 µM

Potency, inactive:
COC(=O)Nc1nc2ccc(Oc3ccc(NC(=O)Nc4cccc(Br)c4)cc3)cc2[nH]1
COC(=O)Nc1nc2ccc(Sc3ccc(NC(=O)Nc4cc(C(F)(F)F)ccc4F)cc3)cc2[nH]1
O=C1NC(=O)C(c2ccc(Cl)cc2)=C1Nc1ccc(Cl)c(C(=O)O)c1
Fc1ccc(-c2nc3n(c2-c2ccncc2)CCS3)cc1
COc1cc(Nc2ncc3c(C)nc(-c4cccc(C(F)(F)F)c4)n3n2)cc(OC)c1OC
N#Cc1c(NC(=O)CN2CCOCC2)sc2c1CCCC2
COc1cc2c(cc1Nc1nc(Nc3ccsc3C(N)=O)c3cc[nH]c3n1)N(C(=O)CN(C)C)CCC2(C)C
c1cnn2ncc(-c3ccnc(Nc4ccc5c(c4)OCCO5)n3)c2c1
CCC(=O)Nc1ccc(C)c(-c2ccc(C(=O)NCC3CC3)cc2)c1
NS(=O)(=O)c1cccc(Nc2cc(-c3ccc(F)cc3)[nH]n2)c1
CC1=C(C(=O)Nc2ccc3[nH]ncc3c2)C(c2ccc3ccccc3c2)CC(=O)N1 (stereo not given)
Cc1nn(C)c2cc(N(C)c3ccnc(Nc4cccc(S(N)(=O)=O)c4)n3)ccc12
COc1ccc(-c2ccncc2)cc1C(N)=O
Cc1nc(-c2ccccc2)n2nc(NCCCN3CCOCC3)ncc12
Cc1ccc(Nc2ccnc(Nc3cccc(C(N)=O)c3)n2)cc1O
COc1cc(N2CCN(C(C)C)CC2)ccc1Nc1nc(Nc2cccc(F)c2C(=O)O)c2cc[nH]c2n1
CN(C)C(=O)OC1CNC(C#Cc2cc3ncnc(Nc4ccc(OCc5cccc(F)c5)c(Cl)c4)c3s2)C1 (stereo not given)
CNC(=O)c1cc(-c2ccc(F)cc2)cc(-c2ccc(S(=O)(=O)N3CCCC3)cc2)c1N
Cc1ccc2c(-c3ccnc(Nc4ccccc4)n3)c(-c3ccc(F)cc3)nn2n1
Cc1cccc(Nc2ncc(-c3ccccc3)o2)c1
c1ccc(-c2nc3n(c2-c2ccc4c(c2)OCO4)CCC3)nc1
CCN1CCC(C(=O)Nc2n[nH]c3nnc(-c4cccc(F)c4F)cc23)CC1
CCN(CC)S(=O)(=O)c1ccc(OC)c(Nc2ncc(-c3ccccc3)o2)c1
CCc1cccc(NC(=O)Nc2ccc(Oc3ccc4nc(NC(=O)OC)[nH]c4c3)cc2)c1
O=C(Nc1n[nH]c2cc(-c3ccc(F)cc3)ccc12)C1CC1
CCn1c(-c2nonc2N)nc2cnc(Oc3cccc(NC(=O)c4ccc(N(C)C)cc4)c3)cc21
COc1ccc(-c2nn3ncccc3c2-c2ccnc(Nc3cccc(C(F)(F)F)c3)n2)cc1
Fc1ccc(-c2ncn(C3CCNCC3)c2-c2ccnc(Oc3ccc(Cl)cc3)n2)cc1
O=S1CCN(Cc2ccc(-c3ccc4ncnc(Nc5ccc(OCc6cccc(F)c6)c(Cl)c5)c4c3)o2)CC1
NC(=O)c1cc(-c2ccncc2)cc(-c2ccccc2)c1N
COc1c(C(N)=O)cc(-c2ccc(Cl)cc2)cc1-c1ccc(S(N)(=O)=O)cc1
CCn1c(-c2nonc2N)nc2c(N3CCCC3)nccc21
CS(=O)(=O)Nc1ccc(-c2ccc3c(NC(=O)C4CC4)n[nH]c3c2)cc1
O=C1NC(=O)C(c2cccc(Cl)c2)=C1Nc1ccc(Cl)c(C(=O)O)c1
Fc1ccc(-c2ncn(C3CCNCC3)c2-c2ccnc(Oc3cccc(C(F)(F)F)c3)n2)cc1
Cc1ccc2c(-c3ccnc(Nc4cccc(C(F)(F)F)c4)n3)c(-c3ccccc3)nn2n1
COc1cc(C=NNc2ncnc3c2cnn3-c2ccccc2)ccc1O
O=C(OC1CNC(C#Cc2cc3ncnc(Nc4ccc5c(cnn5Cc5ccccc5)c4)c3s2)C1)N1CCOCC1 (stereo not given)
